SMILES strings stand for the structures. Results filed as inconclusive are left out. Entries that show only a call come without a potency. A number with no mark means an inactive call. The source made the active and inactive calls. The call rests on the fitted dose curve; in most records, active means well fitted cell-killing curve with a large enough effect in the repeat runs; inconclusive means weak or mixed curves; inactive means flat fitted curve, though single readings scatter.

Data on 40 compounds can be found in PubChem BioAssay (Tox21).

The test is described as follows: qHTS RealTime-Glo MT Cell Viability Assay in HepG2 cells - 16 hour (AID 1224885). Further: nearly all actives have a fitted effect of over 50% in size. The note with it: RealTime-Glo luminescence; series mostly up to 76.8 µM. The source says:
U.S. Tox21 Program National Center for Advancing Translational Sciences [NCATS] NIH Chemical Genomics Center [NCGC] U.S. Environmental Protection Agency [EPA] National Institutes of Environmental Health Sciences [NIEHS] National Toxicology Program [NTP] U.S. Food and Drug Administration [FDA] Tox21 Assay Overview: Measure of cell viability is critical in the cell-base assay. Analysis of cell viability is necessary for the characterization of cell responses to cytotoxic drugs and environmental stress. A RealTime-Glo MT Cell Viability Assay to monitor cell viability in real time of continues cell culture during 40 hours of compound treatment was used to screen Tox21 10K library compounds in HepG2 cells. The RealTime-Glo MT Cell Viability Assay is a nonlytic, homogeneous, bioluminescent method to measure cell viability in real time using a simple, plate-based method. The assay involves adding NanoLuc luciferase and a cell-permeant prosubstrate to cells in culture. Viable cells reduce the proprietary prosubstrate to generate a substrate for NanoLuc luciferase. This substrate diffuses from cells into the surrounding culture medium, where it is rapidly used by the NanoLuc Enzyme to produce a luminescent signal. The signal correlates with the number of viable cells, making the assay well suited for cytotoxicity studies.
Tox21 Assay Protocol Summary: The mixture of HepG2 cell suspension and reagents were dispensed at 600cells/6 ul/well in 1536-well tissue culture treated black solid bottom plates using a Multidrop dispenser. After the assay plates were incubated at a 37 C/5% CO2 incubator for 5 hours, 23 nL of compounds dissolved in DMSO, positive and negative controls was transferred to the assay plate by a pintool work station. The plates were incubated at 37 C for 40 hours. The luminescence intensity were measured at 0h, 8h, 16h, 24h, 32h and 40h time points using ViewLux plate reader during compound treatment.
Consider `NC(=O)c1cn(Cc2c(F)cccc2F)nn1`, for which the Potency entry is “inactive”.
As for `CCN(Cc1ccncc1)C(=O)C(CO)c1ccccc1` (stereo not given), the Potency result was “inactive”.
Still for that read-out and setting: as for `NS(=O)(=O)c1cc(C(=O)O)cc(N2CCCC2)c1Oc1ccccc1`, the entry is “inactive”; as for `CCO/C([O-])=N/c1c[n+](N2CCOCC2)no1`, “inactive”; as for `CCCCOCCOCCOCCCC`, “inactive”.
On to `C=C1CC[C@H]2C[C@@H]1C2(C)C`, for which the Potency entry is “inactive”.
Same read-out and setting: next, `CC(C)CNCC(C)C`: “inactive”; `CCCN1CCCC[C@H]1C(=O)Nc1c(C)cccc1C`: “inactive”.
For the compound `CC(C)c1cc2c(cc1S(=O)(=O)O)[C@@]1(C)CCC[C@@](C)(C(=O)O)[C@@H]1CC2`, the Potency result is “inactive”.
For `C=CCS(=O)(=O)O`, the Potency entry is “inactive”.
On the same count and under the same terms, next, `COc1ccc2c(c1)c(CC(=O)OCC(=O)O)c(C)n2C(=O)c1ccc(Cl)cc1`: “inactive”; `CCCN(CCC)CCc1cccc2c1CC(=O)N2`: “inactive”; `CC(C)(c1ccc(O)cc1)c1ccc(O)cc1`: “inactive”.
For the compound `O=C(O)CN(CCOCCOCCN(CC(=O)O)CC(=O)O)CC(=O)O`, the activity change, negative = cytotoxic is 0.683% [at 0.29 µM].
Take `CCO[Si](CCC1CCC2OC2C1)(OCC)OCC` (stereo not given): the Potency result is “inactive”.
The same measure, in the same setting: as for `C[C@@H]1CCN(C(=O)[C@H](CCCN=C(N)N)NS(=O)(=O)c2cccc3c2NC[C@H](C)C3)[C@@H](C(=O)O)C1`, the entry is “inactive”.
Consider `N[C@H](C(=O)O)c1ccc(O)cc1`, for which the activity change, negative = cytotoxic is 1.01% [at 15.8 µM].
Consider `C=CCOCC(CC)(CO)COCC=C`, for which the Potency result was “inactive”.
On the same count and under the same terms, as for `Cc1[nH]c(=O)c(C#N)cc1-c1ccc2nccn2c1`, the entry is “inactive”; as for `Cc1ccc(Cl)cc1Cl`, “inactive”; as for `CC(=O)OCC(CCn1cnc2cnc(N)nc21)COC(C)=O`, “inactive”.
On to `CCCCC(CC)COC(=O)c1ccccc1O` (stereo not given), for which the Potency entry is “inactive”.
`O=C1CCCN1C1CCCCC1`: the Potency result is “inactive”.
Consider `Cc1cccc(C)c1NC(=O)C(C)N` (stereo not given), for which the Potency result was “inactive”.
For the compound `COc1cc(C(=O)N2CCCCCCC2)cc(OC)c1OC`, the Potency entry is “inactive”.
The same measure, in the same setting: next, `Cn1c(N)c(N=O)c(=O)n(C)c1=O`: “inactive”.
The same measure, in the same setting: as for `NC(=O)c1ccc(N)cc1`, the entry is “inactive”.
Turning to `O=S(O)CO`, the Potency entry is “inactive”.
Turning to `Cc1nc2c([nH]1)c(=O)n(C)c(=O)n2Cc1ccco1`, the Potency result was “inactive”.
As to `NC(=O)COCCN1CCN(C(c2ccccc2)c2ccc(Cl)cc2)CC1` (stereo not given), the Potency entry was “inactive”.
`N[C@H]1CN(c2c(F)cc3c(=O)c(C(=O)O)cn(C4C[C@H]4F)c3c2Cl)CC12CC2` (stereo not given in full): the Potency result was “inactive”.
For the compound `NC(=O)Nc1ccccc1`, the Potency entry was “inactive”.
Same read-out and setting: as for `C=C(C)C(=O)OCCCCCCCC(C)C`, the entry is “inactive”; as for `COC(=O)CCSCCC(=O)OC`, “inactive”.
As to `Cc1cnc(NS(=O)(=O)c2ccc(N)cc2)nc1`, the Potency entry is “inactive”.
Consider `O=C1CC2CC1C1CCCC21` (stereo not given), for which the Potency result was “inactive”.
For `Nc1c[n+](N2CCOCC2)no1`, the Potency result was “inactive”.
For the compound `CN1CCCC1`, the Potency result was “inactive”.
As for `CC[N+](C)(C)c1cccc(O)c1`, the Potency result was “inactive”.
For `CCOC(=O)CCC(C)=O`, the Potency entry is “inactive”.
